Source: PubChem BioAssay AID1159580 (chemical genetic matrix, 2015)
Out of some 5,500 compounds screened, about 2,000 (36%) were called active. About 18% were inconclusive and are not listed. Rule as the data show it: active = normalized growth mostly below about 0.91 (no sharp cut-off); inconclusive = no clear call, values can overlap the other calls; inactive = mostly above about 0.92. This is one part of the list.

Experiment: chemical genetic growth profiling, strain panel (AID 1159580);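 also: tested at 20 µM; growth read once vehicle control cultures reached saturation at 30 °C; 1 = growth at the plate median or of vehicle wells; lower values mean less growth of the strain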
Details: S. cerevisiae deletion strains, growth OD
[1] = locus YAL040C, strain CLN3, stronger effect = lower value
[2] = locus YDR150W, strain NUM1, stronger effect = lower value
[3] = locus YDR363W, strain ESC2, stronger effect = lower value
[4] = locus YER002W, strain NOP16, stronger effect = lower value
[5] = locus YGR078C, strain PAC10, stronger effect = lower value
[6] = locus YNL128W, strain TEP1, stronger effect = lower value
[7] = locus YNL175C, strain NOP13, stronger effect = lower value
[8] = locus YNL197C, strain WHI3, stronger effect = lower value
[9] = locus YNL224C, strain SQS1, stronger effect = lower value
[10] = locus YNL322C, strain KRE1, stronger effect = lower value
[11] = locus YOR083W, strain WHI5 (second series), stronger effect = lower value
[12] = locus YCL061C, strain MRC1 (second series), stronger effect = lower value

Measured: normalized growth

C[N+](C)(C)CC=O
inactive: [1] 0.989 | [2] 1.01 | [3] 0.979 | [4] 0.989 | [5] 1.01 | locus YJR075W, strain HOC1, stronger effect = lower value 0.999 | [6] 0.981 | [7] 1 | [8] 1.04 | [9] 0.993 | [10] 0.994 | [11] 1.06 | locus YPL055C, strain LGE1, stronger effect = lower value 1.03

C/C=C(/C)C(=O)O[C@H]1C(C)=C2[C@H]([C@@H]1OC(=O)CCCCCCC)[C@@](C)(OC(C)=O)C[C@H](OC(=O)CCC)[C@@]1(O)[C@H]2OC(=O)[C@@]1(C)O
inactive: [1] 1 | [12] 0.995 | [2] 1.01 | [3] 1.02 | [4] 1.01 | [5] 0.995 | locus YGR229C, strain SMI1, stronger effect = lower value 1.05 | locus YMR263W, strain SAP30, stronger effect = lower value 0.995 | locus YMR307W, strain GAS1, stronger effect = lower value 0.968 | [6] 1.03 | [7] 1.02 | [8] 0.984 | [9] 0.988 | [11] 1

CCCCCC(CC(=O)NO)C(=O)NC(C(=O)N1CCCC1CO)C(C)C (centres undefined)
inactive: [1] 0.97 | [12] 0.995 | [3] 1.06 | [4] 0.971 | [5] 0.976 | locus YNL153C, strain GIM3, stronger effect = lower value 0.976 | [7] 0.96 | [8] 0.987 | [9] 1.01 | [10] 1.01 | [11] 0.964 | locus YPL241C, strain CIN2, stronger effect = lower value 0.97
